# Laboratory results taken from the supplement of paper PMC10849652.
# About 8,800 targets were measured; listed, in parts, are those with a hit and a random draw of the rest. About 0.5% of all pairs of compound and target were hits. A number with no mark means an inactive call.
# Compound: CC1=C(C(CC(=O)N1)C2=CC=C(C=C2)C(F)(F)F)C(=O)NC3=C(C=C4C(=C3)C=NN4)F
# Assay: log2 fold change, soluble protein after heating vs DMSO (PISA); higher = thermal stabilisation; K562 lysate, 10 uM; active = over 0.2 and 3.5 SD of the protein, either way, in both replicates (recomputed)
# Summary of the method: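 Thermal stability, expressed as log-two fold change relative to solvent controls, is given from duplicates. Crude K562 extract in PBS pH 7.4 with 1 mM MgCl2, at 1 mg/mL protein, was treated with 10 μM compound for 30 min and heated in aliquots for 3 min across 48°C-58°C. After pooling, adjustment to 0.5% NP-40 at 4°C and centrifugation at 21,000xg for 90 min, supernatant protein was measured by TMTpro 16plex LC-MS/MS with channel sums equalised.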
# UniProt Q8IWC1, sequence (Q8IWC1 whole entry, looked up): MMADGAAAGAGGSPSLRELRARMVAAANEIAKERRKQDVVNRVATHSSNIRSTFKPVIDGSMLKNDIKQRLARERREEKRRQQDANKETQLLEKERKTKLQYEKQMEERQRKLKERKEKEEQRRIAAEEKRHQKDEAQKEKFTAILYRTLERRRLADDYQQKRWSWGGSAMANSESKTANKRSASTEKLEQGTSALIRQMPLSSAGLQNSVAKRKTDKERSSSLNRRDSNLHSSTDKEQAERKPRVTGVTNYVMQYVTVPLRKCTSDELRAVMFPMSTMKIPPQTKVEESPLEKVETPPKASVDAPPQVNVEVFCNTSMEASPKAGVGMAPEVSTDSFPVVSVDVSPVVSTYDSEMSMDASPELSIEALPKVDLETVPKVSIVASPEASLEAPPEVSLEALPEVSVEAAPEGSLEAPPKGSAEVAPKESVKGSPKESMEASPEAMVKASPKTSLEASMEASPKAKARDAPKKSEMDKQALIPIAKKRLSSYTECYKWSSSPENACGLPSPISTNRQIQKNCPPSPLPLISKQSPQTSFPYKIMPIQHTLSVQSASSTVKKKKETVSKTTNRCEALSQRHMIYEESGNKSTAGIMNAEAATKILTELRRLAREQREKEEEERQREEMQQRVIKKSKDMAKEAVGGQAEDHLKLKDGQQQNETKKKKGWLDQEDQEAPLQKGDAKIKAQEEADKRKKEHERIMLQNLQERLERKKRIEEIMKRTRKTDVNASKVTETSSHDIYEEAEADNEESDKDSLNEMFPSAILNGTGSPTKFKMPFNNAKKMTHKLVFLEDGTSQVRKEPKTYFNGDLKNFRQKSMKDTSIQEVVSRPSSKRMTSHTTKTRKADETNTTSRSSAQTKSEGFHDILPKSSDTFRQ
# UniProt Q7Z3D4, sequence (Q7Z3D4 whole entry, looked up): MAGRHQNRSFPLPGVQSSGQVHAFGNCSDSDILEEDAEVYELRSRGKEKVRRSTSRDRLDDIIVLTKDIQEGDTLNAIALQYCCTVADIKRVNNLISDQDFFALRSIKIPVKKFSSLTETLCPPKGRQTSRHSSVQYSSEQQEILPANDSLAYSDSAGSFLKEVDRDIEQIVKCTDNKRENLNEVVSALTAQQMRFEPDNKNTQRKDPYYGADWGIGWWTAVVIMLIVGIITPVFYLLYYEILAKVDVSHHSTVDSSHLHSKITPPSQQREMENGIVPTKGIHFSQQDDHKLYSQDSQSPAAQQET
# UniProt Q96IZ6, sequence (Q96IZ6 whole entry, looked up): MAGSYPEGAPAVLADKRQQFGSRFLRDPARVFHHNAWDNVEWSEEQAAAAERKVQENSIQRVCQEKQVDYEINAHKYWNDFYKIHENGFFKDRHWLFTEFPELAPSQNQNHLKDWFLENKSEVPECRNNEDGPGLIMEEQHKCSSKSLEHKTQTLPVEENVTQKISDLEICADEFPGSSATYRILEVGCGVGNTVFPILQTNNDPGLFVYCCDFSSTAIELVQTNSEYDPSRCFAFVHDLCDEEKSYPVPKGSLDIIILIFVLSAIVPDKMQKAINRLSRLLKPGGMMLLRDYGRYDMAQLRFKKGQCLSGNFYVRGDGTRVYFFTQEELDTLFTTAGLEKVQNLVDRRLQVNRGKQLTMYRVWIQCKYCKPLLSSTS
# UniProt Q96RQ3, sequence (Q96RQ3 whole entry, looked up): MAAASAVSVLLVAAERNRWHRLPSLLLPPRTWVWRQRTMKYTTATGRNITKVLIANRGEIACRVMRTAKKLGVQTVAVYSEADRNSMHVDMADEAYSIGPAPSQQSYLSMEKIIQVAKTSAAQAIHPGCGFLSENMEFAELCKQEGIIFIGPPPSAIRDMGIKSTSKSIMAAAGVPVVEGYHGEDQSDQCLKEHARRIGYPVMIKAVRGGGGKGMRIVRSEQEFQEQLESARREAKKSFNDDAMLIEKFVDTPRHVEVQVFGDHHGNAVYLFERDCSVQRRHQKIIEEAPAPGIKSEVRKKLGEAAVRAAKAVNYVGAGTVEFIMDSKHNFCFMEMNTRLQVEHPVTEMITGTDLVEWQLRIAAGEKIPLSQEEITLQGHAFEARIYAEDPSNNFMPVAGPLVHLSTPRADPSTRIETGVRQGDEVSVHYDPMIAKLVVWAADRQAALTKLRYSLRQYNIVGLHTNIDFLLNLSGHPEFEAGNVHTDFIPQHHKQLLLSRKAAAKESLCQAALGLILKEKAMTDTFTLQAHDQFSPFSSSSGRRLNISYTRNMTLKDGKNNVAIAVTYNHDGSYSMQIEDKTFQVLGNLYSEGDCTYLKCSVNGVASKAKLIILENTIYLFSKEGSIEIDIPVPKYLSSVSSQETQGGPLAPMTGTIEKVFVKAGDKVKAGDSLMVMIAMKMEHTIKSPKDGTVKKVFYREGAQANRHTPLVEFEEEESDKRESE
# UniProt Q86V48, sequence (Q86V48 whole entry, looked up): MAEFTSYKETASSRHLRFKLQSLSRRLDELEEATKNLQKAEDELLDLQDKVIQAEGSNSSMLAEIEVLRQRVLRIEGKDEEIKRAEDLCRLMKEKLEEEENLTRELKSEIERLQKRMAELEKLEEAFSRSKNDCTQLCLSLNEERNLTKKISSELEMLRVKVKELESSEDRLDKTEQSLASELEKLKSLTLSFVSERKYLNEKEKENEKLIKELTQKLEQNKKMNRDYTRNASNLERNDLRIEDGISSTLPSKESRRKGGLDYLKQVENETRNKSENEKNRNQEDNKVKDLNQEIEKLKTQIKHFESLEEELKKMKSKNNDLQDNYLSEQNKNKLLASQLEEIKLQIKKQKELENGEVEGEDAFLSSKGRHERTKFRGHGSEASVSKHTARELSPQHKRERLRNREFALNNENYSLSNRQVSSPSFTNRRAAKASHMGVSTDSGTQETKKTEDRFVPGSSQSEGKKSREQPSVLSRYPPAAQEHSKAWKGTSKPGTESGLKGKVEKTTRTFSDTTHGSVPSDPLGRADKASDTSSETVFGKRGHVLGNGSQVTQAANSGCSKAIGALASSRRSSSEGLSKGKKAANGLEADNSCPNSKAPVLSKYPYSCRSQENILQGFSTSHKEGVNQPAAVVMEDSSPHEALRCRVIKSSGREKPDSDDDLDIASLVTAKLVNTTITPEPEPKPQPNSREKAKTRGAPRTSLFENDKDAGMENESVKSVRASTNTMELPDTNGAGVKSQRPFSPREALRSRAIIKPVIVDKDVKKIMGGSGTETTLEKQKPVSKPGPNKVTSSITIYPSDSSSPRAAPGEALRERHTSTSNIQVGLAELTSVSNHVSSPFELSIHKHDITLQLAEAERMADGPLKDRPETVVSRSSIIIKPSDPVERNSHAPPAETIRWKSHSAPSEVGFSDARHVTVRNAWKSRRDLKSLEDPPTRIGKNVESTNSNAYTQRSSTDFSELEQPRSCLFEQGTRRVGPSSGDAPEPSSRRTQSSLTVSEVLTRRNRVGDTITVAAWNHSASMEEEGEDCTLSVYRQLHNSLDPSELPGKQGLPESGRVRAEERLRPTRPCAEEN
# UniProt Q9H8H3, sequence (Q9H8H3 whole entry, looked up): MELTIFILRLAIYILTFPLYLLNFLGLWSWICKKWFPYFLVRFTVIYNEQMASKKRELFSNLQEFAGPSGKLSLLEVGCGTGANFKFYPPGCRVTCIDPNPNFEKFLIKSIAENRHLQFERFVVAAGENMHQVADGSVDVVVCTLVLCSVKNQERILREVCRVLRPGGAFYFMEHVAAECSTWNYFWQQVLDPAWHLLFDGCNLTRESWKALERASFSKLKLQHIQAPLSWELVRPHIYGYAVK
# UniProt P28838, sequence (P28838 whole entry, looked up): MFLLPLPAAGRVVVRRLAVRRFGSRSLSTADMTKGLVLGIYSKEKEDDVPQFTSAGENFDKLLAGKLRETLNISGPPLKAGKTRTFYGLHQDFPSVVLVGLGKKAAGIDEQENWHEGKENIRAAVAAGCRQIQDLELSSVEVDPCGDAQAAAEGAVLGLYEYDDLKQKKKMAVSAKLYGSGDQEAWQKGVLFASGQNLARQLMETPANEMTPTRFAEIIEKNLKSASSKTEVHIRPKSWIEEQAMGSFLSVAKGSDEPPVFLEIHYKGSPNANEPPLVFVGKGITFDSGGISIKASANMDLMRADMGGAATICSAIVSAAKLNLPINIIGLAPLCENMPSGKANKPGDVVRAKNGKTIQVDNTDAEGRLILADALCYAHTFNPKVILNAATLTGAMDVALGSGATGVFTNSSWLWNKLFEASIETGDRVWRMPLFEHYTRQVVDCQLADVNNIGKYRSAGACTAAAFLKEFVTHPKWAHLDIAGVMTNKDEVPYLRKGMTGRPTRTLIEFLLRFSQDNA
# UniProt O14880, sequence (O14880 whole entry, looked up): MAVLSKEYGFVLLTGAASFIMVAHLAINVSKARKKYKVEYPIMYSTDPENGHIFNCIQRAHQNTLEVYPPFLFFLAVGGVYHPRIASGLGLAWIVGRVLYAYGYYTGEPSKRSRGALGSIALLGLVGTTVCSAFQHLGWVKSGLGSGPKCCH
# UniProt Q9GZY8, sequence (Q9GZY8 whole entry, looked up): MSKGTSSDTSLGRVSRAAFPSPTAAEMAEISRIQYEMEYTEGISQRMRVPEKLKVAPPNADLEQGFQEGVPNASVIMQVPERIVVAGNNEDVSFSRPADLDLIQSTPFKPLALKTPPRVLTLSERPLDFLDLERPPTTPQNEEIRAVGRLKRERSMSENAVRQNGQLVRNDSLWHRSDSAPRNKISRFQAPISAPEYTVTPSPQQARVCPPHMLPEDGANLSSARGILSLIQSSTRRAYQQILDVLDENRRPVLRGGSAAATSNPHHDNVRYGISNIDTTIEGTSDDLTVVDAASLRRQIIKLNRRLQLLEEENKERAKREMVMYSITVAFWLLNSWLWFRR
# UniProt P27361, sequence (P27361 whole entry, looked up): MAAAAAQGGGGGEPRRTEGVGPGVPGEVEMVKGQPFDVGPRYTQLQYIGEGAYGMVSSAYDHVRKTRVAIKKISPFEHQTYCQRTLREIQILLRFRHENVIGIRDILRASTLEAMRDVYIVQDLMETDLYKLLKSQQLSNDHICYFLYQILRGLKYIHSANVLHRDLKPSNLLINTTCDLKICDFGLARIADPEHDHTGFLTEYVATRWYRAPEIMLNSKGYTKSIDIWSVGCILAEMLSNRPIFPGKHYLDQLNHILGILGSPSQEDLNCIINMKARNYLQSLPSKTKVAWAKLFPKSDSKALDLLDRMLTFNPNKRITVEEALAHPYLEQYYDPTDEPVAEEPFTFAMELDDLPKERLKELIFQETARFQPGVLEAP
row,Target,log2 fold change
1,MED16 (UniProt Q9Y2X0),0.021
2,LAP3 (UniProt P28838),-0.024
3,LUZP1 (UniProt Q86V48),-0.006
4,KSR1 (UniProt Q8IVT5),-0.011
5,LTN1 isoform 3 (UniProt O94822),0.001
6,MAP2K3 isoform 3 (UniProt P46734),0.019
7,MRPL46 (UniProt Q9H2W6),-0.002
8,MCU (UniProt Q8NE86),0.014
9,KIF14 (UniProt Q15058),0.002
10,KIF15 (UniProt Q9NS87),0.022
11,MAP3K4 (UniProt Q9Y6R4),-0.015
12,LIMS1 isoform 3 (UniProt P48059),-0.012
13,KIF11 (UniProt P52732),0.005
14,KIFC1 (UniProt Q9BW19),-0.009
15,MAT2B (UniProt Q9NZL9),-0.023
16,MFF isoform 2 (UniProt Q9GZY8),0
17,KPNA2 (UniProt P52292),-0.01
18,MED8 isoform 2 (UniProt Q96G25),-0.03
19,MAPK8 isoform 3 (UniProt P45983),-0.057
20,MGST3 (UniProt O14880),-0.004

row,Target,log2 fold change
1,KIF4A (UniProt O95239),-0.013
2,MPP1 (UniProt Q00013),-0.019
3,MAP4 (UniProt E7EVA0),-0.058
4,LARS2 (UniProt Q15031),0.02
5,LIMK2 isoform 3 (UniProt P53671),-0.03
6,KPNA4 (UniProt O00629),0.003
7,MAP7D3 (UniProt Q8IWC1),0.035
8,METTL7A (UniProt Q9H8H3),0.016
9,LYN (UniProt P07948),0.003
10,LUC7L (UniProt Q9NQ29),0.002
11,LYSMD3 (UniProt Q7Z3D4),-0.099
12,KRR1 (UniProt Q13601),0.041
13,METTL2A (UniProt Q96IZ6),0.021
14,MARK3 (UniProt P27448),0.005
15,MLH1 (UniProt P40692),0.017
16,KLC2 (UniProt Q9H0B6),-0.045
17,MCCC1 (UniProt Q96RQ3),-0.028
18,MAPK3 (UniProt P27361),-0.012
19,MITD1 (UniProt Q8WV92),-0.02
